# Source: PubChem BioAssay AID651871 (Sanford-Burnham Center for Chemical Genomics, 2012)
# “And” between values parts separate entries of the source, which are not always exact repeats. Equal entries are not always repeated.
# System: H9c2
# Experiment: protection of cardiomyocytes from stress damage, SAR follow-up, cell-based, panel, H9c2 and HL-1, ATP luminescence, set 2 (AID 651871);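 note: cells exposed to stressor for 2 h before ATP readout; reference of the scale not given here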
# Conditions: H9c2/HL-1 cardiomyocytes, H2O2 oxidative stress; with H2O2, run 3, at 79 µM (top of the series)
row,Structure (SMILES),activity (protection/inhibition)
1,CCOC(=O)c1cccc(NC(=O)CNC(=O)c2cc(-c3cc(OC)c(OC)c(OC)c3)nc3ccccc23)c1,99%
2,COc1cc(-c2cc(C(=O)Nc3cccc(C(=O)NCc4ccccc4)c3)c3ccccc3n2)cc(OC)c1OC,95.7%
3,COc1ccc2nc(-c3cc(OC)c(OC)c(OC)c3)cc(C(=O)NCC(=O)Nc3ccc(C(C)=O)cc3)c2c1,91.8% and 76.1%
4,COc1ccc2c(c1OC)C(=O)N1c3ccccc3C(=O)N(Cc3cccc(Cl)c3Cl)C21 (centres undefined),77.5% and 104% and 43.3%
